Measured values from PubChem BioAssay (NCI).
This is part of a sample that, as a whole, favours compounds with a hit. Of some 83,000 tested, about 20% had one in any assay.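 Plates (96-well) were seeded with cells, treated with compound at one concentration, and incubated for 48 hours before percent growth was determined.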 Active and inactive are the calls of the source. Rule for the calls: active = growth percent below 10; inactive = the rest.

Key:
Test in all cases: NCI-60 one-dose screen, 48 h (100 = growth as untreated, 0 = no growth, -100 = all killed)
Settings in all cases: 10 µM unless noted
HCT-15 colon = test system: HCT-15 colon
HT29 colon = test system: HT29 colon
SNB-75 CNS = test system: SNB-75 CNS
SNB-19 CNS = test system: SNB-19 CNS
U251 CNS = test system: U251 CNS
PC-3 prostate = test system: PC-3 prostate
LOX IMVI melanoma = test system: LOX IMVI melanoma
SK-MEL-5 melanoma = test system: SK-MEL-5 melanoma
UACC-62 melanoma = test system: UACC-62 melanoma
SK-MEL-28 melanoma = test system: SK-MEL-28 melanoma

Measured: growth

C=C1C(=O)O[C@@H]2/C=C(/C)C3=CC(=O)[C@@](C)(C[C@H](OC(=O)/C(C)=C\C)[C@@H]12)O3
inactive: SNB-75 CNS 44.4% | SNB-19 CNS 64.4% | U251 CNS 28.8% | PC-3 prostate 36.6%
active: HCT-15 colon -2.86% | HT29 colon -38.7% | LOX IMVI melanoma -44.8%

COc1ccc2c(ccn2C(=O)N2c3ccccc3Sc3ccccc32)c1
active: HT29 colon -12.6% | SNB-75 CNS -3.95%
inactive: HCT-15 colon 32.7% | U251 CNS 27% | PC-3 prostate 35.2% | SK-MEL-5 melanoma 24.5% | UACC-62 melanoma 33.3% | LOX IMVI melanoma 46.5%

COC[C@]12CC[C@@H](C)[C@H](C)[C@H]1C1=CC[C@@H]3[C@@]4(C)CCCNC(C)(C)[C@@H]4CC[C@@]3(C)[C@]1(C)CC2
inactive: SNB-75 CNS 105% | PC-3 prostate 18.4% | SK-MEL-5 melanoma 35.6% | UACC-62 melanoma 17.2%
active: HCT-15 colon 8.12% | HT29 colon 0.874% | U251 CNS -34.8% | LOX IMVI melanoma -87.8% | SK-MEL-28 melanoma -59.6%

C#C[C@]1(O)CC[C@H]2[C@@H]3CC=C4c5sc(Nc6cccc(C)n6)nc5CC[C@]4(C)[C@H]3CC[C@@]21C
active: SNB-75 CNS -23.9% | U251 CNS 6.3% | PC-3 prostate -1.41% | SK-MEL-5 melanoma 3.52% | UACC-62 melanoma -20.9% | SK-MEL-28 melanoma -55%
inactive: HCT-15 colon 15.6% | HT29 colon 37.7%

COCCC[C@H]1O[C@@](O)([C@H](C)[C@@H]2CC(OC)C(O)/C=C(C)/C=C(C)/C=C(\C)C(OC3O[C@@H](C)[C@H](O)C(O)[C@@H]3O)C(C)/C=C(C)/C=C(OC)/C=C(\C)C(=O)O2)C(OC)C(O)[C@]1(C)O[C@H]1C[C@@H](O)[C@H](O[C@H]2C[C@](C)(O)[C@H](O)C(C)O2)C(C)O1 (some centres not stated)
inactive: HCT-15 colon 57.5% | HT29 colon 67% | SNB-75 CNS 35.3% | U251 CNS 47% | PC-3 prostate 27.8% | UACC-62 melanoma 58.4% | LOX IMVI melanoma 76.4% | SK-MEL-28 melanoma 84.2%
active: SK-MEL-5 melanoma 7.32%

O=C(NNc1nc2cc(F)cc(F)c2n2cccc12)c1ncccn1
inactive: HCT-15 colon 26.2% | HT29 colon 25.4% | U251 CNS 14.4% | PC-3 prostate 31.6% | SK-MEL-28 melanoma 22.8%
active: SNB-75 CNS -7.95% | SK-MEL-5 melanoma -40.9% | UACC-62 melanoma 2.21% | LOX IMVI melanoma 5.13%

O=C(/C=C1\C=CN(CCCCO)c2ccccc21)n1ccc2ccccc21
inactive: HCT-15 colon 107% | HT29 colon 109% | SNB-19 CNS 94.8% | U251 CNS 102% | PC-3 prostate 107% | SK-MEL-5 melanoma 98.1% | UACC-62 melanoma 87.6% | LOX IMVI melanoma 114%

O=C(/C=C1\C=CN(CCCCCCF)c2ccccc21)n1ccc2ccccc21
inactive: HCT-15 colon 101% | HT29 colon 98.3% | SNB-19 CNS 97.1% | U251 CNS 98.9% | PC-3 prostate 84.7% | SK-MEL-5 melanoma 94.4% | UACC-62 melanoma 76% | LOX IMVI melanoma 101% | SK-MEL-28 melanoma 106%

Oc1ccc(CSc2nnc(-c3ccc(Br)cc3)o2)c2cccnc12
inactive: HCT-15 colon 10.7% | HT29 colon 111% | SNB-19 CNS 20% | U251 CNS 12.5% | PC-3 prostate 23% | SK-MEL-5 melanoma 12% | UACC-62 melanoma 27.3% | LOX IMVI melanoma 20.3% | SK-MEL-28 melanoma 32.8%

Oc1ccc(CSc2nnc(-c3ccc(Oc4ccccc4)cc3)n2-c2ccccc2)c2cccnc12
active: SK-MEL-5 melanoma -24.1% | UACC-62 melanoma -25.4% | LOX IMVI melanoma 4.48%
inactive: HCT-15 colon 10.8% | HT29 colon 44.8% | SNB-19 CNS 13.8% | U251 CNS 11.9% | PC-3 prostate 17.3% | SK-MEL-28 melanoma 14.6%

C/C(=C(/C)C1CC1CCN(C(=O)c1ccccn1)S(=O)(=O)c1ccc(C)cc1)C1CCCCC1 (configuration not stated)
inactive: HCT-15 colon 91.8% | HT29 colon 98.3% | SNB-19 CNS 98.4% | U251 CNS 103% | PC-3 prostate 93.4% | SK-MEL-5 melanoma 78.6% | UACC-62 melanoma 63.6% | LOX IMVI melanoma 97.8% | SK-MEL-28 melanoma 97.3%

NC(=O)N1N=C(c2cc3ccccc3oc2=O)CC1c1cn(-c2ccccc2)nc1-c1ccc(Cl)cc1 (configuration not stated)
inactive: HCT-15 colon 19.4% | HT29 colon 35.9% | SNB-19 CNS 45% | U251 CNS 30.5% | PC-3 prostate 25.9% | SK-MEL-5 melanoma 19.5% | UACC-62 melanoma 38.7% | LOX IMVI melanoma 20.3%

Oc1ccc(CSc2nnc(-c3ccccc3)n2-c2ccccc2)c2cccnc12
active: SK-MEL-5 melanoma -22% | UACC-62 melanoma -34.1% | LOX IMVI melanoma 5.5%
inactive: HCT-15 colon 13.6% | HT29 colon 52.4% | SNB-19 CNS 12.6% | U251 CNS 12.8% | PC-3 prostate 23% | SK-MEL-28 melanoma 17.7%

O=C1[C@H]2Cc3c([nH]c4ccccc34)[C@@H](c3ccc(Cl)cc3)N2C(=O)CN1C1CCN(Cc2c(Cl)cccc2Cl)CC1
inactive: HCT-15 colon 54.5% | HT29 colon 81.8% | SNB-19 CNS 94.2% | U251 CNS 91.2% | PC-3 prostate 70.8% | SK-MEL-5 melanoma 90.1% | UACC-62 melanoma 81.8% | SK-MEL-28 melanoma 103%
active: LOX IMVI melanoma -89%

COc1cc2cc(Oc3ccc(NC(=O)Nc4cccc(C(F)(F)F)c4)cc3)c(C)nc2cc1OCCN(C)C
inactive: HCT-15 colon 25% | HT29 colon 60.1% | SNB-19 CNS 99% | U251 CNS 84.8% | PC-3 prostate 85.9% | SK-MEL-5 melanoma 81.2% | UACC-62 melanoma 100% | SK-MEL-28 melanoma 91.6%
active: LOX IMVI melanoma -74.9%

COc1cc(/C=N/n2cnc3oc(-c4ccccc4)cc3c2=N)cc(CN2CCCCC2)c1O
active: HCT-15 colon -79.8% | HT29 colon -14.1% | SNB-19 CNS -41.3% | U251 CNS -66.5% | PC-3 prostate -31% | SK-MEL-5 melanoma -89.7% | UACC-62 melanoma -74.8% | LOX IMVI melanoma -86.6% | SK-MEL-28 melanoma -85.8%

Oc1ccc(CSc2nnc(-c3ccncc3)o2)c2cccnc12
active: SK-MEL-5 melanoma -51.3%
inactive: HCT-15 colon 23% | HT29 colon 20.7% | SNB-19 CNS 17.6% | U251 CNS 15.8% | PC-3 prostate 12.7% | UACC-62 melanoma 18.2% | LOX IMVI melanoma 21.4%

Oc1ccc(CSc2nnc(-c3ccc(Br)cc3)n2-c2ccccc2)c2cccnc12
active: U251 CNS 7.75% | UACC-62 melanoma 0.404%
inactive: HCT-15 colon 15.7% | HT29 colon 89.6% | SNB-19 CNS 17.8% | PC-3 prostate 29.5% | SK-MEL-5 melanoma 12% | LOX IMVI melanoma 36.2% | SK-MEL-28 melanoma 40.9%

COc1ccc(N2CCN(C(=O)CSc3ccc(-c4nc5cc(C)c(C)cc5[nH]4)cn3)CC2)cc1
active: SK-MEL-5 melanoma 3.13%
inactive: HCT-15 colon 52.8% | HT29 colon 85.7% | SNB-19 CNS 87.5% | U251 CNS 95.9% | PC-3 prostate 56.4% | UACC-62 melanoma 45.3% | LOX IMVI melanoma 56.8% | SK-MEL-28 melanoma 74.4%

COc1ccc(OC)c([C@H]2c3[nH]c4ccccc4c3C[C@H]3C(=O)N(CCCCCCC(=O)NO)CC(=O)N23)c1
inactive: HCT-15 colon 99.5% | HT29 colon 87.6% | SNB-19 CNS 86.9% | U251 CNS 81.1% | PC-3 prostate 77.9% | SK-MEL-5 melanoma 86.8% | UACC-62 melanoma 53.1% | LOX IMVI melanoma 15% | SK-MEL-28 melanoma 75.2%

Oc1ccc(-c2nnc(SCc3ccc(O)c4ncccc34)n2-c2ccccc2)cc1
active: U251 CNS 9.39% | SK-MEL-5 melanoma -44.6% | UACC-62 melanoma -4.05% | LOX IMVI melanoma 5.09%
inactive: HCT-15 colon 20.3% | HT29 colon 24.9% | SNB-19 CNS 14.7% | PC-3 prostate 32.3% | SK-MEL-28 melanoma 17%

CC(C)N=C(N/C(N)=N/c1nc2ccccc2s1)NC(C)C
inactive: HCT-15 colon 62.5% | HT29 colon 31.7% | SNB-19 CNS 48.2% | U251 CNS 57.6% | PC-3 prostate 64% | SK-MEL-5 melanoma 62.5% | UACC-62 melanoma 61.4% | SK-MEL-28 melanoma 74.6%
active: LOX IMVI melanoma 1.73%

O=C(CN1C(=O)CSC1=O)Nc1ccc(C(=O)/C=C/c2cc3ccccc3nc2Cl)cc1
inactive: HCT-15 colon 79.3% | HT29 colon 17.4% | SNB-19 CNS 83.4% | U251 CNS 77.2% | PC-3 prostate 70.5% | SK-MEL-5 melanoma 34% | UACC-62 melanoma 74% | LOX IMVI melanoma 37.5% | SK-MEL-28 melanoma 95.4%

CCCCCCCCNC(=O)c1ccc(Cn2c(CCCC)nc3c(N)nc4ccccc4c32)cc1
active: HCT-15 colon -55.8% | HT29 colon -23% | U251 CNS -59% | SK-MEL-5 melanoma -96.8% | LOX IMVI melanoma -86.3% | SK-MEL-28 melanoma -94%
inactive: SNB-19 CNS 14.9% | PC-3 prostate 41.5% | UACC-62 melanoma 23.4%

Nc1ccc(-c2nnc(SCc3ccc(O)c4ncccc34)n2-c2ccccc2)cc1
active: U251 CNS 8.88% | SK-MEL-5 melanoma -54.6%
inactive: HCT-15 colon 11.3% | HT29 colon 23.8% | SNB-19 CNS 12.4% | PC-3 prostate 14.1% | UACC-62 melanoma 11.9% | LOX IMVI melanoma 14% | SK-MEL-28 melanoma 34%

O=C1NC(=O)/C(=C/c2ccc(OCc3cc4ccccc4nc3Cl)cc2)S1
inactive: HCT-15 colon 88.3% | HT29 colon 117% | SNB-19 CNS 100% | U251 CNS 101% | PC-3 prostate 92% | SK-MEL-5 melanoma 84.4% | UACC-62 melanoma 83.7% | LOX IMVI melanoma 56.4% | SK-MEL-28 melanoma 104%
